The panel holds about 79,000 compounds, 15% with a hit somewhere; the sample as a whole holds those more often. Active and inactive are the calls of the source. No stated cut-off is given here; in the data, active means growth inhibition above about 70%; inactive means the rest.
Key:
[1] = NCI Yeast Anticancer Drug Screen. Data for the rad52 strain (AID 147);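 further: 0% = growth of vehicle-treated control cultures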; conditions: S. cerevisiae rad52 mutant growth inhibition, hits give high values
Outline: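 Screen used a yeast mutant impaired in DNA repair. After compound exposure, growth was measured. Values reflect inhibition compared with vehicle-treated cells.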

[2] = NCI Yeast Anticancer Drug Screen. Data for the wt1 strain (AID 149);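 further: 0% = growth of vehicle-treated wt1 cultures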; conditions: S. cerevisiae wt1 strain (SPY 50644) growth inhibition, hits give high values
Outline: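 Yeast wt1 strain exposed to compounds; growth inhibition measured relative to vehicle-treated controls.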

[3] = NCI Yeast Anticancer Drug Screen. Data for the rad50EPP+ strain (AID 151);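 further: 0% = growth of vehicle-treated control cultures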; conditions: S. cerevisiae rad50 mutant strain, hits give high values
Outline: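 Exposing the rad50EPP+ strain to each compound, growth was compared with vehicle-only cultures to give inhibition.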

[4] = NCI Yeast Anticancer Drug Screen. Data for the mgt1 strain (AID 153); conditions: S. cerevisiae mgt1 mutant growth inhibition, hits give high values
Outline: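 Genetically defined yeast (mgt1) treated with compound; inhibition of growth expressed against vehicle-treated controls.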

[5] = NCI Yeast Anticancer Drug Screen. Data for the rad50 strain (AID 155);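 further: 0% = growth of vehicle-only cultures of the same strain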; conditions: S. cerevisiae rad50 strain growth inhibition, hits give high values
Outline: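 Yeast carrying a defined DNA repair defect were exposed to test compounds, and growth was compared with vehicle-treated controls to give percent inhibition.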

[6] = NCI Yeast Anticancer Drug Screen. Data for the mec2-1 strain (AID 157); conditions: S. cerevisiae mec2-1 strain, hits give high values
Outline: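 Readout is yeast growth inhibition, normalised to vehicle-treated controls, in the mec2-1 strain exposed to compound.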

[7] = NCI Yeast Anticancer Drug Screen. Data for the rad14 strain (AID 159);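 further: 0% = growth of vehicle-treated control cultures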; conditions: S. cerevisiae rad14 strain growth inhibition, hits give high values
Outline: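 Yeast cells carrying a defined DNA-repair defect were exposed to compounds, and growth inhibition was calculated relative to vehicle-treated control cultures.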

[8] = NCI Yeast Anticancer Drug Screen. Data for the sgs1 mgt1 strain (AID 161);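 further: 0% = growth of cultures given vehicle only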; conditions: S. cerevisiae sgs1 mgt1 strain, hits give high values
Outline: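 Growth of a repair-deficient yeast mutant was monitored after compound treatment and expressed as inhibition relative to vehicle-treated cultures.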

[9] = NCI Yeast Anticancer Drug Screen. Data for the CLN2oe strain (AID 163);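 further: 0% = growth of vehicle-only control cultures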; conditions: S. cerevisiae CLN2oe strain, hits give high values
Outline: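 Values reflect how much compound exposure reduced yeast growth, referenced to vehicle-exposed cells. Assay organism is a strain with a defined genetic change affecting cell-cycle control.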

[10] = NCI Yeast Anticancer Drug Screen. Data for the cln2 rad14 strain (AID 165);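 further: 0% = growth equal to vehicle treated cultures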; conditions: S. cerevisiae cln2 rad14 strain, hits give high values
Outline: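 Relative to vehicle controls, growth inhibition of compound-treated cln2 rad14 yeast was recorded.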

[11] = NCI Yeast Anticancer Drug Screen. Data for the bub3 strain (AID 167); conditions: S. cerevisiae bub3 mutant strain, hits give high values
Outline: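 Compounds were applied to a genetically altered yeast strain carrying a cell-cycle control defect. Growth inhibition was scored against vehicle-treated controls.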

[12] = NCI Yeast Anticancer Drug Screen. Data for the wt2 strain (AID 169);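 further: 0% = growth of vehicle-treated yeast cultures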; conditions: S. cerevisiae wt2 strain growth inhibition, hits give high values
Outline: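 Values express reduction in yeast growth under compound treatment, referenced to vehicle-treated cells.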

[13] = NCI Yeast Anticancer Drug Screen. Data for the mlh1 strain (AID 171);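 further: 0% = growth of vehicle-treated control cultures of the same strain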; conditions: S. cerevisiae mlh1 strain growth inhibition, hits give high values
Outline: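 Steps: expose the defined-mutant yeast strain to compound; expose a parallel culture to vehicle; measure growth; express compound effect as inhibition relative to the vehicle culture.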

[14] = NCI Yeast Anticancer Drug Screen. Data for the sgs1 strain (AID 173);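 further: 0% = growth of vehicle-only control cultures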; conditions: S. cerevisiae sgs1 mutant, hits give high values
Outline: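 Treat defined-mutant yeast with compound; measure growth; calculate inhibition relative to vehicle-treated cells.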

[15] = NCI Yeast Anticancer Drug Screen. Data for the mlh1 rad18 strain (AID 175); conditions: S. cerevisiae mlh1 rad18 strain growth inhibition, hits give high values
Outline: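 Test agents were incubated with a yeast strain of defined genotype (DNA damage repair defect). Inhibition of growth was derived by comparison with vehicle-exposed cultures.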

[16] = NCI Yeast Anticancer Drug Screen. Data for the rad18 strain (AID 177); conditions: S. cerevisiae rad18 mutant growth inhibition, hits give high values
Outline: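 A genetically defined yeast mutant impaired in DNA damage repair was treated with test compounds, then its growth was measured against cultures receiving vehicle alone.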

[17] = at 5.0 µM (retest, dose inferred, filed as 0.5)
[18] = at 50.0 µM (retest, dose inferred, filed as 5.0)

Measured: growth inhibition

CCCCCCCCCCCCNC(C)=O
active: [5]; [18] 93% | [5]; at 50.0 µM 81.3% | [5]; at 100.0 µM 90% | [6]; [18] 78% | [6]; at 50.0 µM 83% | [8]; [18] 88% | [8]; at 50.0 µM 81% | [11]; [18] 91% | [11]; at 50.0 µM 80% | [13]; at 100.0 µM 72% | [15]; [18] 94% | [15]; at 50.0 µM 91.8%
inactive: [1]; at 1.2 µM -5% | [1]; at 3.7 µM -7% | [1]; at 11.0 µM -8% | [1]; at 33.0 µM -12% | [1]; at 100.0 µM 54% | [2]; at 1.2 µM -6% | [2]; at 3.7 µM -6% | [2]; at 11.0 µM -8% | [2]; at 33.0 µM -7% | [2]; at 100.0 µM 9% | [3]; at 1.2 µM -2% | [3]; at 3.7 µM 1% | [3]; at 11.0 µM 7% | [3]; at 33.0 µM 14% | [3]; at 100.0 µM 26% | [4]; at 1.2 µM -2% | [4]; at 3.7 µM -6% | [4]; at 11.0 µM -5% | [4]; at 33.0 µM -14% | [4]; at 100.0 µM 14% | [5]; at 1.2 µM -10% | [5]; at 3.7 µM -8% | [5]; [17] -165% | [5]; at 11.0 µM 2% | [5]; at 33.0 µM 3% | [6]; at 1.2 µM 2% | [6]; at 3.7 µM -3% | [6]; [17] -47% | [6]; at 11.0 µM 8% | [6]; at 33.0 µM 3% | [6]; at 100.0 µM 3% | [7]; at 1.2 µM -3% | [7]; at 3.7 µM 0% | [7]; at 11.0 µM -2% | [7]; at 33.0 µM 1% | [7]; at 100.0 µM 40% | [8]; [17] -63% | [9]; at 1.2 µM -1% | [9]; at 3.7 µM -1% | [9]; at 11.0 µM 0% | [9]; at 33.0 µM -4% | [9]; at 100.0 µM -2% | [10]; [17] -61% | [10]; [18] -2% | [10]; at 50.0 µM 15.3% | [11]; at 1.2 µM -9% | [11]; at 3.7 µM -3% | [11]; [17] -62% | [11]; at 11.0 µM -2% | [11]; at 33.0 µM -1% | [11]; at 100.0 µM 13% | [12]; at 1.2 µM -2% | [12]; at 3.7 µM -1% | [12]; at 11.0 µM -3% | [12]; at 33.0 µM -7% | [12]; at 100.0 µM 24% | [13]; at 1.2 µM 6% | [13]; at 3.7 µM -8% | [13]; at 11.0 µM -4% | [13]; at 33.0 µM -6% | [14]; at 1.2 µM -2% | [14]; at 3.7 µM -3% | [14]; at 11.0 µM -3% | [14]; at 33.0 µM -4% | [14]; at 100.0 µM 43% | [15]; [17] -116% | [16]; at 1.2 µM -4% | [16]; at 3.7 µM -4% | [16]; at 11.0 µM -2% | [16]; at 33.0 µM -3% | [16]; at 100.0 µM 61%

CN(C)N=Nc1ccccc1C(=O)NC#N
active: [1]; at 11.0 µM 83% | [1]; at 33.0 µM 98% | [1]; at 100.0 µM 98% | [2]; at 11.0 µM 97% | [2]; at 33.0 µM 98% | [2]; at 100.0 µM 99% | [3]; at 33.0 µM 98% | [3]; at 100.0 µM 98% | [4]; at 11.0 µM 98% | [4]; at 33.0 µM 99% | [4]; at 100.0 µM 98% | [5]; at 11.0 µM 97% | [5]; at 33.0 µM 98% | [5]; [18] 98% | [5]; at 50.0 µM 90% | [5]; at 100.0 µM 94%
inactive: [1]; at 1.2 µM 8% | [1]; at 3.7 µM 0% | [2]; at 1.2 µM -8% | [2]; at 3.7 µM -2% | [3]; at 1.2 µM 7% | [3]; at 3.7 µM 0% | [3]; at 11.0 µM 13% | [4]; at 1.2 µM -1% | [4]; at 3.7 µM 20% | [5]; at 1.2 µM -5% | [5]; at 3.7 µM -14% | [5]; [17] 18% | [6]; at 1.2 µM -12% | [6]; at 3.7 µM 0%

From PubChem BioAssay (NCI)
